Source: PubChem BioAssay AID1159580 (chemical genetic matrix, 2015)
Screen size: about 5,500 compounds; about 2,000 (36%) were called active. Roughly 18% stayed inconclusive and do not appear here. Rule as the data show it: active = normalized growth mostly below about 0.91 (no sharp cut-off); inconclusive = no clear call, values can overlap the other calls; inactive = mostly above about 0.92. The list shows a part of the results.

Test: chemical genetic growth profiling, strain panel (AID 1159580);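 also: tested at 20 µM; growth read once vehicle control cultures reached saturation at 30 °C; 1 = growth at the plate median or of vehicle wells; lower values mean less growth of the strain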
Conditions: S. cerevisiae deletion strains, growth OD
[1] = locus YCL061C, strain MRC1, active compounds read low
[2] = locus YDL101C, strain DUN1, active compounds read low
[3] = locus YHR030C, strain SLT2, active compounds read low
[4] = locus YHR079C, strain IRE1, active compounds read low
[5] = locus YJL095W, strain BCK1, active compounds read low
[6] = locus YJR066W, strain TOR1, active compounds read low
[7] = locus YLR113W, strain HOG1, active compounds read low
[8] = locus YNL183C, strain NPR1, active compounds read low
[9] = locus YOR231W, strain MKK1, active compounds read low
[10] = locus YPL256C, strain CLN2, active compounds read low

Measured: normalized growth

CCN(CCS(=O)(=O)c1ccc(C)cc1)S(=O)(=O)c1ccccc1
inactive: locus YAL013W, strain DEP1, active compounds read low 1.02 | locus YBR229C, strain ROT2, active compounds read low 1.01 | [1] 0.988 | [2] 0.991 | locus YDL134C, strain PPH21, active compounds read low 0.987 | locus YDR150W, strain NUM1, active compounds read low 1.01 | locus YEL061C, strain CIN8, active compounds read low 0.987 | locus YGR078C, strain PAC10, active compounds read low 0.998 | locus YGR229C, strain SMI1, active compounds read low 0.999 | [3] 0.993 | locus YHR087W, strain rtc3, active compounds read low 0.994 | locus YJR043C, strain POL32, active compounds read low 1 | locus YJR075W, strain HOC1, active compounds read low 0.995 | locus YKL190W, strain CNB1, active compounds read low 0.998 | locus YLR039C, strain RIC1, active compounds read low 1.05 | locus YLR058C, strain SHM2 (second series), active compounds read low 0.998 | locus YLR085C, strain ARP6, active compounds read low 1.06 | locus YLR262C, strain YPT6, active compounds read low 1.05 | locus YML094W, strain GIM5, active compounds read low 1.03 | locus YMR219W, strain ESC1, active compounds read low 1.01 | locus YMR263W, strain SAP30, active compounds read low 0.988 | locus YMR307W, strain GAS1, active compounds read low 0.969 | locus YNL153C, strain GIM3, active compounds read low 0.984 | locus YNL298W, strain CLA4 (second series), active compounds read low 1.01 | locus YNL322C, strain KRE1, active compounds read low 1.01 | locus YNR030W, strain Alg12, active compounds read low 0.99 | locus YPL055C, strain LGE1, active compounds read low 1.06 | locus YPL241C, strain CIN2, active compounds read low 1 | locus YPR135W, strain CTF4, active compounds read low 0.943

O=c1[nH][nH]c(=O)n1CCCc1cc2cccc3ccc4cccc1c4c32
inactive: locus YAR019C, strain CDC15, active compounds read low 1 | locus YBL105C, strain PKC1, active compounds read low 0.987 | locus YBR135W, strain CKS1, active compounds read low 0.998 | locus YBR136W, strain MEC1, active compounds read low 0.988 | locus YBR160W, strain CDC28, active compounds read low 0.994 | locus YDL017W, strain CDC7, active compounds read low 0.994 | locus YDL028C, strain MPS1, active compounds read low 0.992 | [2] 0.984 | locus YDL108W, strain KIN28, active compounds read low 0.988 | locus YDL132W, strain cdc53, active compounds read low 0.99 | locus YDL214C, strain PRR2, active compounds read low 0.968 | locus YDR052C, strain DBF4, active compounds read low 0.991 | locus YDR054C, strain cdc34, active compounds read low 0.994 | locus YDR226W, strain ADK1, active compounds read low 0.995 | locus YDR477W, strain SNF1, active compounds read low 0.979 | locus YER123W, strain YCK3, active compounds read low 0.949 | locus YER133W, strain GLC7, active compounds read low 0.97 | locus YFL009W, strain cdc4, active compounds read low 0.994 | locus YFL029C, strain CAK1, active compounds read low 0.999 | locus YFR003C, strain YPI1, active compounds read low 0.981 | locus YFR019W, strain FAB1, active compounds read low 0.935 | locus YFR028C, strain CDC14, active compounds read low 0.987 | locus YGR040W, strain KSS1, active compounds read low 0.95 | locus YGR052W, strain FMP48, active compounds read low 0.936 | locus YGR092W, strain DBF2, active compounds read low 0.9 | [3] 1.02 | [4] 1 | locus YHR082C, strain KSP1, active compounds read low 0.986 | locus YHR205W, strain SCH9, active compounds read low 0.915 | locus YIL147C, strain SLN1, active compounds read low 0.983 | [5] 0.873 | locus YJL128C, strain PBS2, active compounds read low 0.952 | locus YJL157C, strain FAR1, active compounds read low 0.99 | locus YJR016C, strain ILV3, active compounds read low 0.997 | locus YJR066W, strain TOR1 (second series), active compounds read low 0.927 | [6] 0.964 | locus YKL048C, strain ELM1, active compounds read low 0.956 | locus YKL067W, strain YNK1, active compounds read low 0.971 | locus YKL101W, strain HSL1, active compounds read low 0.937 | locus YKL193C, strain SDS22, active compounds read low 0.992 | locus YKL203C, strain TOR2, active compounds read low 0.985 | [7] 0.922 | locus YLR133W, strain CKI1, active compounds read low 0.952 | locus YLR403W, strain SFP1, active compounds read low 0.908 | locus YML070W, strain DAK1, active compounds read low 0.942 | locus YMR001C, strain CDC5, active compounds read low 0.992 | locus YMR205C, strain PFK2 (second series), active compounds read low 0.973 | locus YMR277W, strain FCP1, active compounds read low 0.989 | locus YNL006W, strain LST8, active compounds read low 0.993 | locus YNL020C, strain ARK1, active compounds read low 0.968 | locus YNL161W, strain CBK1, active compounds read low 0.993 | [8] 0.911 | locus YNL207W, strain RIO2, active compounds read low 0.995 | locus YNL222W, strain SSU72, active compounds read low 0.996 | locus YNL307C, strain MCK1 (second series), active compounds read low 0.909 | locus YOL078W, strain AVO1, active compounds read low 0.993 | locus YOL136C, strain PFK27, active compounds read low 0.94 | locus YOR061W, strain CKA2, active compounds read low 0.975 | locus YOR119C, strain RIO1, active compounds read low 0.993 | [9] 0.972 | locus YOR329C, strain SCD5, active compounds read low 0.991 | locus YPL031C, strain PHO85, active compounds read low 0.961 | locus YPL153C, strain RAD53, active compounds read low 0.963 | locus YPL204W, strain HRR25, active compounds read low 0.941 | locus YPL209C, strain IPL1, active compounds read low 0.988 | [10] 1.08 | locus YPR025C, strain CCL1, active compounds read low 0.998 | locus YPR106W, strain ISR1, active compounds read low 0.985 | locus YPR111W, strain DBF20, active compounds read low 0.973 | strain NNK1, active compounds read low 0.991 | strain TSCII, active compounds read low 0.994

C=CCSC[C@@H](N)C(=O)O
inactive: locus YAL021C, strain ccr4, active compounds read low 0.993 | locus YAL026C, strain drs2, active compounds read low 0.986 | locus YAL030W, strain snc1, active compounds read low 1.01 | locus YBL061C, strain skt5, active compounds read low 0.996 | locus YBR009C, strain hhf1, active compounds read low 1 | locus YBR023C, strain chs3, active compounds read low 0.987 | locus YBR171W, strain sec66, active compounds read low 0.984 | locus YBR231C, strain swc5, active compounds read low 1 | locus YBR279W, strain paf1, active compounds read low 1 | locus YCL011C, strain gbp2, active compounds read low 0.982 | locus YCL016C, strain dcc1, active compounds read low 0.998 | [1] 0.981 | locus YCL069W, strain vba3, active compounds read low 0.99 | locus YCR088W, strain abp1, active compounds read low 0.994 | locus YDL005C, strain med2, active compounds read low 0.988 | locus YDL040C, strain nat1, active compounds read low 1.01 | locus YDR001C, strain nth1, active compounds read low 0.986 | locus YDR069C, strain doa4, active compounds read low 0.994 | locus YDR137W, strain rgp1, active compounds read low 1.01 | locus YDR159W, strain sac3, active compounds read low 0.991 | locus YDR195W, strain ref2 0.985 | locus YDR297W, strain sur2, active compounds read low 1 | locus YDR334W, strain swr1, active compounds read low 0.987 | locus YDR335W, strain msn5, active compounds read low 0.997 | locus YDR392W, strain spt3, active compounds read low 0.996 | locus YEL003W, strain gim4, active compounds read low 0.996 | locus YEL037C, strain rad23, active compounds read low 1.01 | locus YEL061C, strain CIN8 (second series), active compounds read low 0.999 | locus YER015W, strain faa2, active compounds read low 0.992 | locus YER016W, strain bim1, active compounds read low 1.01 | locus YER111C, strain swi4, active compounds read low 1.01 | locus YER155C, strain BEM2 (second series), active compounds read low 1.03 | locus YFR010W, strain ubp6, active compounds read low 0.986 | locus YGL167C, strain pmr1, active compounds read low 0.992 | locus YGL173C, strain kem1, active compounds read low 0.999 | locus YGL227W, strain vid30, active compounds read low 0.986 | locus YGL240W, strain doc1, active compounds read low 1 | locus YGL253W, strain hxk2, active compounds read low 0.993 | locus YHR013C, strain ard1, active compounds read low 1 | locus YHR027C, strain rpn1, active compounds read low 1.01 | [3] 0.943 | [4] 0.96 | locus YHR142W, strain chs7, active compounds read low 0.978 | locus YJL092W, strain hpr5, active compounds read low 0.989 | locus YJL095W, strain BCK1 (second series), active compounds read low 1.01 | [5] 0.936 | locus YJL115W, strain asf1, active compounds read low 0.989 | locus YJL129C, strain trk1, active compounds read low 0.992 | locus YJL154C, strain vps35, active compounds read low 0.982 | locus YJL164C, strain tpk1, active compounds read low 1 | locus YJL166W, strain qcr8, active compounds read low 1 | [6] 0.901 | locus YKL160W, strain elf1, active compounds read low 0.985 | locus YKR026C, strain gcn3, active compounds read low 0.986 | locus YKR091W, strain srl3, active compounds read low 1.01 | locus YLL001W, strain dnm1, active compounds read low 0.987 | locus YLL026W, active compounds read low 0.993 | locus YLL041C, strain sdh2, active compounds read low 0.985 | locus YLR027C, strain aat2, active compounds read low 0.993 | [7] 0.973 | locus YLR221C, strain rsa3, active compounds read low 0.994 | locus YLR258W, strain gsy2, active compounds read low 0.99 | locus YLR262C, strain YPT6 (second series), active compounds read low 0.995 | locus YLR320W, strain mms22, active compounds read low 1.01 | locus YLR342W, strain FKS1, active compounds read low 1.02 | locus YLR357W, strain rsc2, active compounds read low 1.01 | locus YLR370C, strain arc18, active compounds read low 0.999 | locus YLR384C, strain iki3, active compounds read low 0.993 | locus YML120C, strain ndi1, active compounds read low 0.986 | locus YMR058W, strain fet3, active compounds read low 0.992 | locus YMR125W, strain sto1, active compounds read low 0.986 | locus YMR129W, active compounds read low 0.985 | locus YMR205C, strain PFK2, active compounds read low 1 | locus YMR231W, strain pep5, active compounds read low 0.998 | locus YNL071W, strain lat1, active compounds read low 1 | [8] 0.914 | locus YNL209W, strain ssb2, active compounds read low 0.991 | locus YNL248C, strain rpa49, active compounds read low 0.995 | locus YNL322C, strain KRE1 (second series), active compounds read low 1 | locus YNR049C, strain mso1, active compounds read low 0.997 | locus YOR001W, strain rrp6, active compounds read low 0.997 | locus YOR070C, strain gyp1, active compounds read low 0.992 | locus YOR080W, strain dia2, active compounds read low 1 | locus YOR083W, strain WHI5, active compounds read low 1.02 | locus YOR106W, strain vam3, active compounds read low 1 | [9] 0.968 | locus YOR265W, strain rbl2, active compounds read low 0.996 | locus YOR270C, strain vph1, active compounds read low 1 | locus YOR290C, strain snf2, active compounds read low 0.993 | locus YPL051W, strain arl3, active compounds read low 0.998 | locus YPL078C, strain atp4, active compounds read low 0.999 | locus YPL106C, strain sse1, active compounds read low 0.986 | locus YPL240C, strain hsp82, active compounds read low 0.999 | [10] 0.948
